Rows were chosen to be rich in hits. Some 1.6% of all compounds tested hit in one or more screens of this group.
cytoskel mod – modifiers of cytoskeleton assembly; HUVEC TNFa F-actin phalloidin imaging, high content; inhibition, % at 2 µM; actives 0.18% (n = 91,000); AID 836;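 active = inhibition above the batch mean plus 3 SD and confirmed as a hit by visual image inspection, cut at about 30% in these data, passing the limit was not always enough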
HUVEC tox TNFa – toxic to HUVEC cells under TNF alpha stimulation; HUVEC TNFalpha-stimulated, Hoechst cell count, imaging; cell count reduction, % at 2 µM; actives 0.17% (n = 93,000); AID 848;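 active = cell count reduction exceeding the screen mean by over 5 SD, scaled to untreated wells per plate, cut at about 78% in these data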;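 note: cells counted after 24 h of TNF alpha exposure following the 1 h pretreatment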
E-sel TNF inh – TNF alpha driven E-selectin expression inhibition; actives 0.71% (n = 120,000); HUVEC TNFa-induced E-selectin immunofluorescence, high content; inhibition, % at 2 µM; AID 1246;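 active = inhibition above the batch mean plus 3 SD, and confirmed as a hit on visual image review, cut at about 43% in these data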;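 note: 0% = TNF-stimulated DMSO wells and 100% = unstimulated control wells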
S1P2 agonist – S1P2 (human) receptor agonism; activation, % at 4.5 µM; O95136; S1P2-expressing cell line, agonist reporter read-out; actives 0.46% (n = 97,000); in the data active = activation above about 16%;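 note: 0% = vehicle low control and 100% = maximal reference agonist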
Target sequence (O95136 whole entry, looked up): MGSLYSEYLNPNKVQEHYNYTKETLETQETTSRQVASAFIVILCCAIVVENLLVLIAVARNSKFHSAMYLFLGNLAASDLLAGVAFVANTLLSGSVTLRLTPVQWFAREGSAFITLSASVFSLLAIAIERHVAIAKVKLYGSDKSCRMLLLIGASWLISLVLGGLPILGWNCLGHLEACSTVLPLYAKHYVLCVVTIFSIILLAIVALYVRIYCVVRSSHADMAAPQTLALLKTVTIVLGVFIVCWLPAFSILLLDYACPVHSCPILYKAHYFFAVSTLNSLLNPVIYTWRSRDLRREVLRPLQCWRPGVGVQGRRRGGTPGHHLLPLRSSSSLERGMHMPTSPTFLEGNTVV
VCAM1 TNFa inh – reduces TNF alpha induced VCAM1 expression in HUVEC; HUVEC TNFa-induced VCAM-1 immunofluorescence, high-content imaging; actives 0.48% (n = 95,000); inhibition, % at 2 µM;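 active = inhibition above the batch mean plus 3 SD, with images confirmed as a hit by eye, cut at about 37% in these data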;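 note: 0% = TNF-stimulated DMSO wells and 100% = unstimulated control wells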
S1P2 blocker – blocks the human S1P2 receptor; O95136; cell-based S1P2 antagonist assay, inhibition at 5 uM; inhibition, % at 5 µM; actives 0.21% (n = 97,000); AID 736; in the data active = inhibition above about 45%;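 note: CRE beta-lactamase reporter cells expressing human S1P2 stimulated with S1P; 0% = agonist at EC80 alone and 100% = agonist plus reference antagonist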
An asterisk follows results filed as active.

Screening COc1ccc(-c2n[nH]c(C(F)(F)F)c2-c2cc3ccccc3o2)c(O)c1 returned HUVEC tox TNFa 18.3, E-sel TNF inh 42.6*, S1P2 agonist -11.7, VCAM1 TNFa inh -26.3 and S1P2 blocker 5.1.
For O=C(CCN1C(=O)c2cccc([N+](=O)[O-])c2C1=O)Nc1nccs1 the results were E-sel TNF inh 12.4.
For Cc1ccc(C(=O)OCC(=O)NCc2ccco2)s1 the results were E-sel TNF inh -6.4.
Screening C=CCNC(=O)c1c(-c2c(F)cccc2Cl)noc1C returned HUVEC tox TNFa -58.6, E-sel TNF inh 21.5, S1P2 agonist -0.9, VCAM1 TNFa inh -5.2 and S1P2 blocker 11.3.
For Cc1ccc2c(c1)[nH]c1c(N3CCN(Cc4ccccc4)CC3)ncnc12 the results were cytoskel mod -69.0, HUVEC tox TNFa -9.5, E-sel TNF inh 0.6, S1P2 agonist -9.8, VCAM1 TNFa inh 10.6 and S1P2 blocker 70.0*.
`O=C(Cc1c[nH]c2ccccc12)Nc1nc2ccccc2[nH]1` gave cytoskel mod -11.2, HUVEC tox TNFa -11.3, E-sel TNF inh -2.2, S1P2 agonist 608.7*, VCAM1 TNFa inh 22.9 and S1P2 blocker 10.1.
Screening Cc1ccc2[nH]c3c(N4CCN(Cc5ccccc5)CC4)ncnc3c2c1 returned cytoskel mod 7.2, HUVEC tox TNFa -10.6, S1P2 agonist -8.9, VCAM1 TNFa inh 16.2 and S1P2 blocker 58.8*.
Screening O=C(CCNS(=O)(=O)c1cccc2nsnc12)NCc1ccco1 returned E-sel TNF inh 10.8.
For O=C(Nc1ccc(CN2CCCCC2)cc1)Nc1ccc(Br)cc1Cl the results were E-sel TNF inh 50.6.
`CCc1nnc(NC(=O)C2c3ccccc3Oc3ccccc32)s1` gave cytoskel mod 46.4*, HUVEC tox TNFa -16.3, E-sel TNF inh -18.3, S1P2 agonist -1.8, VCAM1 TNFa inh -23.2 and S1P2 blocker -5.9.
For O=C(N/N=C/c1ccc[nH]1)c1sc2ccccc2c1Cl the results were cytoskel mod -44.2, HUVEC tox TNFa 8.7, E-sel TNF inh -11.0, S1P2 agonist -0.5, VCAM1 TNFa inh 38.3* and S1P2 blocker -1.2.
`COCCNC(=O)C1=C(N)C(C(=O)Nc2ccc(C)c(S(=O)(=O)N3CCCCC3)c2)SC1=Nc1ccc(C)cc1C` (stereo unspecified) gave cytoskel mod 4.5, HUVEC tox TNFa -16.2, E-sel TNF inh -4.1, S1P2 agonist -3.1, VCAM1 TNFa inh -6.4 and S1P2 blocker -3.4.
`CCc1ccc(NC(=O)N(Cc2cccnc2)Cc2ccco2)cc1` gave cytoskel mod 7.8, HUVEC tox TNFa -9.1, E-sel TNF inh 6.0, S1P2 agonist -5.1, VCAM1 TNFa inh 13.9 and S1P2 blocker 1.1.
`COc1ccc2c(c1)[nH]c1c(N3CCN(Cc4ccc5c(c4)OCO5)CC3)ncnc12` gave cytoskel mod 8.7, HUVEC tox TNFa -55.9, E-sel TNF inh 3.1, S1P2 agonist -9.2, VCAM1 TNFa inh -6.3 and S1P2 blocker 86.7*.
`Cc1nnc(Sc2nc3c(c(=O)[nH]c(=O)n3C)n2CCCc2ccccc2)s1` gave cytoskel mod -2.7, HUVEC tox TNFa -21.2, S1P2 agonist 26.6*, VCAM1 TNFa inh 5.7 and S1P2 blocker -30.8.
O=C(Nc1nc(-c2ccncc2)cs1)c1ccc(S(=O)(=O)N2CCOCC2)cc1 was read as cytoskel mod -0.1, HUVEC tox TNFa -13.3, E-sel TNF inh 63.0*, S1P2 agonist -13.4, VCAM1 TNFa inh -2.1 and S1P2 blocker 1.7.
For Cc1cc(C(=O)OCC(=O)Nc2ccc(S(N)(=O)=O)cc2)c2ccccc2n1 the results were E-sel TNF inh -15.9.
`COC(=O)c1cc2sc(Cl)cc2n1CC(=O)Nc1cccc(SC)c1` gave cytoskel mod 33.7, HUVEC tox TNFa 12.5, E-sel TNF inh 65.2*, S1P2 agonist -5.5, VCAM1 TNFa inh -6.5 and S1P2 blocker -11.2.
`C=CCn1c(COc2ccccc2)nnc1SC(C)C(=O)N/N=C/c1cc(Cl)ccc1O` (stereo unspecified) gave cytoskel mod -5.5, HUVEC tox TNFa -10.2, E-sel TNF inh 20.0, S1P2 agonist -1.4, VCAM1 TNFa inh 28.5 and S1P2 blocker -7.5.
`Cc1cc(-n2c(C)cc(C(=O)CN3C(=O)NC4(CCCC4)C3=O)c2C)no1` gave cytoskel mod -9.5, HUVEC tox TNFa -25.9, S1P2 agonist -1.5, VCAM1 TNFa inh -7.5 and S1P2 blocker 8.2.
For CCOc1ccccc1/C=N/Nc1ccccc1[N+](=O)[O-] the results were cytoskel mod -7.3, HUVEC tox TNFa 22.0, E-sel TNF inh 4.4, S1P2 agonist -1.7, VCAM1 TNFa inh 58.8* and S1P2 blocker 16.6.
Cc1cccc(OCc2nc(-c3ccc(Br)o3)no2)c1 was read as E-sel TNF inh 23.4.
`CC1CC(Nc2ccccc2)=CC(=O)O1` (stereo unspecified) gave cytoskel mod 10.5, HUVEC tox TNFa -5.0, E-sel TNF inh 43.8*, S1P2 agonist -2.2, VCAM1 TNFa inh 15.8 and S1P2 blocker -9.2.
`Cn1nc(CC(=O)NCc2ccc(C(F)(F)F)cc2)c2ccccc2c1=O` gave cytoskel mod 4.9, HUVEC tox TNFa -10.2, E-sel TNF inh -7.2, S1P2 agonist -3.5, VCAM1 TNFa inh -5.0 and S1P2 blocker 62.1*.
CC(C)CCSc1nc2c(c(=O)[nH]c(=O)n2C)n1CCCc1ccccc1 was read as cytoskel mod 17.8, HUVEC tox TNFa -35.9, S1P2 agonist -2.3, VCAM1 TNFa inh 10.4 and S1P2 blocker -10.7.
Screening Cc1noc(C)c1CSc1nc2sc3c(c2c(=O)n1C)CCCC3 returned cytoskel mod -8.9, HUVEC tox TNFa 0.4, E-sel TNF inh 10.9, S1P2 agonist -1.0, VCAM1 TNFa inh -8.0 and S1P2 blocker -13.5.
For O=C(NCc1cccnc1)/C(=C/c1ccc(-c2ccc(Cl)cc2)o1)S(=O)(=O)c1ccccc1 the results were cytoskel mod -7.8, HUVEC tox TNFa 15.7, E-sel TNF inh 20.5, S1P2 agonist -4.7, VCAM1 TNFa inh 3.2 and S1P2 blocker 54.3*.
Nc1c(C(=O)NC2CCCC2)c2nc3ccccc3nc2n1N was read as cytoskel mod 47.2*, HUVEC tox TNFa -3.6, S1P2 agonist -4.6, VCAM1 TNFa inh 9.3 and S1P2 blocker -12.8.
`CCOc1cc(C(=O)Nc2cccc3ncccc23)cc(OCC)c1OCC` gave cytoskel mod 53.4*, HUVEC tox TNFa 30.5, S1P2 agonist -5.9, VCAM1 TNFa inh 18.1 and S1P2 blocker 7.7.
Screening O=C(O)CCn1c2c(c3ccccc31)CCCC2 returned cytoskel mod 1.1, HUVEC tox TNFa 0.4, E-sel TNF inh 28.3, S1P2 agonist -5.9, VCAM1 TNFa inh 13.9 and S1P2 blocker -0.7.
For Cc1ccc2[nH]c(-c3ccccc3)cc(=O)c2c1 the results were cytoskel mod -105.8, HUVEC tox TNFa 37.0, S1P2 agonist -3.7, VCAM1 TNFa inh 63.7* and S1P2 blocker 19.1.
CCSc1nc2ccccc2n1CC(=O)N1CCCCC1 was read as cytoskel mod 5.6, HUVEC tox TNFa -5.8, E-sel TNF inh 7.7, S1P2 agonist -1.5, VCAM1 TNFa inh -10.5 and S1P2 blocker 11.5.

Screens deposited in PubChem by several laboratories.
